High-throughput results: PubChem, The Scripps Research Institute Molecular Screening Center
Hits are enriched below; roughly 4.8% of the tested compounds scored in any of these assays.
hgDAF-12 ag: agonists of H. glycines DAF-12 nuclear receptor; HEK293 GAL4-hgDAF12 UAS-luciferase reporter, agonist luminescence; normalized to butyrate control; activation, % at 6.8 µM; hit rate 1.8% among 370,000; AID 687014;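 active = activation above a cutoff set at the mean of all screened compounds plus 3 SD, cut at about 10% in these data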;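 note: 0% = DMSO wells and 100% = sodium butyrate wells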
DAX1 inh-1: NR0B1 (DAX1) inhibition | HEK293 Gal4-DAX1 luciferase reporter, luminescence | hit rate 0.99% among 340,000 | P51843 | inhibition, % at 6.75 µM;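 active = inhibition above the mean over all tested compounds plus 3 SD, cut at about 4.2% in these data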;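 note: 0% = DAX1-transfected cells with DMSO and 100% = empty-vector control cells with DMSO; inhibition shows as a rise in luminescence from relieved DAX1 repression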
Target sequence (P51843 207-470 limits assumed): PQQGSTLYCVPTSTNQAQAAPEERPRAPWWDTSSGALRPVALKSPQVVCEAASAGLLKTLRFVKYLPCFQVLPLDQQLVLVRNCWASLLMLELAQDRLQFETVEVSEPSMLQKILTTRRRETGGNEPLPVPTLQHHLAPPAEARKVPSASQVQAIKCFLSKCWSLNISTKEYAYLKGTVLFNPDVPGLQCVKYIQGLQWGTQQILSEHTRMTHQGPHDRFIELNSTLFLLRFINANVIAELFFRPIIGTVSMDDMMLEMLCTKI
DAX1 inh-2: inhibitors of DAX1 repression of SF-1 activated StAR promoter. inhibition, % at 6.8 µM. hit rate 1.1% among 370,000. AID 652010. HEK293T StAR-luciferase reporter, SF-1/DAX-1 repression relief;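 active = inhibition above the mean over all tested compounds plus 3 SD, cut at about 3.6% in these data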;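 note: 0% = DAX-1 cells with DMSO and 100% = cells lacking DAX-1 with DMSO; higher inhibition means more luminescence from relief of DAX-1 repression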
hcDAF12 agonist: H. contortus DAF-12 activation, primary screen. HEK293 hcDAF-12 lit1-tk-luc reporter, luminescence; 0% DMSO, 100% Δ7-dafachronic acid. activation, % at 6.8 µM. hit rate 1.4% among 370,000. AID 652067;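 active = activation above the mean of all tested compounds plus 3 SD, cut at about 5.5% in these data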;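 note: 100% = response to 3 µM Δ7-dafachronic acid high control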
SMARCA2 act: activators of SMARCA2 function | AID 652017 | MG213 cells, MMTV-luciferase reporter, dexamethasone, overnight | activation, % at 9.1 µM | hit rate 1% among 370,000; in the data active = activation above about 7.8%;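 note: 0% = vehicle wells and 100% = reference activator wells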
ssDAF-12 act: S. stercoralis DAF-12 activation, primary screen. HEK293 ssDAF-12/GRIP1 lit1-tk-luc reporter, luminescence; % of 3 µM dafachronic acid response. activation, % at 6.8 µM. hit rate 1% among 370,000;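 active = activation above the mean over all tested compounds plus 3 SD, cut at about 0.9% in these data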;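 note: 0% = DMSO-only wells and 100% = 3 µM delta7-dafachronic acid wells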
DAX1 conf: confirmation of human DAX1 (NR0B1) inhibitors. AID 652134. hit rate 87% among 2,400. shares compounds with DAX1 inh-2. HEK293T StAR-promoter luciferase reporter, SF-1/DAX-1 repression. inhibition, % at 6.8 µM;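 active = inhibition above the average of every tested compound plus 3 SD, cut at about 3.8% in these data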;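 note: 0% = DAX-1 cells with DMSO and 100% = no DAX-1 control cells with DMSO; active compounds raise luminescence by relieving repression of the StAR reporter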
SF1 AF2mut Luc: counter-screen for DAX1 inhibitors: nonselective inhibitors with SF-1 AF2 mutant; shares compounds with DAX1 inh-2; HEK293 StAR-luciferase, luminescence; inhibition, % at 6.8 µM; hit rate 78% among 2,400;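 active = inhibition above the mean of all tested compounds plus 3 SD, cut at about 3% in these data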;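 note: 0% = DAX-1 transfected cells with DMSO and 100% = cells without DAX-1 with DMSO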
SMARCA2 conf: confirmation of SMARCA2 (BRM) function activators. shares compounds with SMARCA2 act. MG213 cells, MMTV-luciferase with dexamethasone, luminescence, overnight; MG213 cells expressing E1A, Rb sequestered; DMSO wells 0%, reference activator 100%. activation, % at 9.1 µM. hit rate 30% among 3,500. AID 652260;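 active = activation above its plate's cutoff, the mean activation of tested wells plus 3 SD, cut at about 7.9% in these data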
GAL4-VP16 Luc: GAL4-VP16 reporter activation counter-screen; hit rate 41% among 3,500; shares compounds with SMARCA2 act; HEK293 GAL4-VP16 pG5luc reporter, luciferase luminescence; scaled: DMSO wells 0%, SAHA wells 100%; activation, % at 9.1 µM; AID 686939;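 active = activation above the solvent-only control well mean plus 3 SD, averaged across control plates, cut at about 5.2% in these data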
LXRb hcDAF ctr: LXR-beta agonism as hcDAF-12 counter-screen | 3,400 tested, under 10 active | shares compounds with hcDAF12 agonist | AID 743027 | activation, % at 6.8 µM | HEK293 Gal4-LXR tk-luc reporter, luminescence, 24 h; normalized: DMSO 0%, positive control 100%;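 active = mean percent activation of the reporter above a cutoff set as the average over tested compounds plus their standard deviation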
Target sequence (P55055 whole entry, looked up, the tested form may be a part): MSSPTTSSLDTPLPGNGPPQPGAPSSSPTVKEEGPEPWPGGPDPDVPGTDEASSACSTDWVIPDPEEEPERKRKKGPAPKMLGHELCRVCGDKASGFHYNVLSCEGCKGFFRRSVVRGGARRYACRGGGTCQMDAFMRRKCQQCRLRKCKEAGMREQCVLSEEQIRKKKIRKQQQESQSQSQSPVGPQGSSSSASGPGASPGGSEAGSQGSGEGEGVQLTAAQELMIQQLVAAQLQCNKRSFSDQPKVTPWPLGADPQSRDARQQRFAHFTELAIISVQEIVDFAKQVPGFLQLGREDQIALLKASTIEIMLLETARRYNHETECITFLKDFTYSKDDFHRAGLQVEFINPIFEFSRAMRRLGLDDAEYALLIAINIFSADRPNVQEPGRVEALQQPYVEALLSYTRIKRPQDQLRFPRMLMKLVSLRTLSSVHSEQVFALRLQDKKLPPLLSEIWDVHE
hcDAF12 conf: confirmation of H. contortus DAF-12 agonists; shares compounds with hcDAF12 agonist; activation, % at 6.8 µM; HEK293 hcDAF-12 lit1-tk-luc reporter, luminescence; % of Δ7-dafachronic acid response; hit rate 61% among 3,400;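 active = mean activation across triplicate tests above the threshold derived from the earlier primary screen, cut at about 5.5% in these data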;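 note: 0% = DMSO only wells and 100% = 3 µM Δ7-dafachronic acid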
hgDAF12 conf: confirmation of H. glycines DAF-12 agonists; HEK293 GAL4-hgDAF12 luciferase reporter, agonist mode; percent of butyrate response; hit rate 80% among 3,300; shares compounds with hgDAF-12 ag; activation, % at 6.8 µM; AID 743050;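 active = mean activation over triplicate wells above the hit cutoff derived from the earlier primary screen, cut at about 11% in these data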;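 note: 0% = DMSO low control and 100% = 2 mM sodium butyrate high control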
LXRb DAF12 ctr: activates human LXR-beta, counter-screen for DAF-12 agonists; shares compounds with hgDAF-12 ag; HEK293 Gal4-LXR luciferase reporter, 24 h; activation, % at 6.8 µM; 3,300 tested, under 10 active;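 active = mean activation of the triplicate above a set limit carried over from the primary screen, none filed active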
The depositor's hits bear a star; x = not tested or not shown.

SMILES	hgDAF-12 ag	DAX1 inh-1	DAX1 inh-2	hcDAF12 agonist	SMARCA2 act	ssDAF-12 act	DAX1 conf	SF1 AF2mut Luc	others
O=C(N/N=C/c1c(O)n(C2CCCCC2)c(=S)[nH]c1=O)c1ccccc1	6.4	0.0	4.8*	2.0	1.9	-1.1	2.7	2.3
CCN(CC)C(=O)c1ccc(NC(=O)CCCSc2ccccc2)cc1	0.0	0.1	-0.2	0.1	-2.5	-1.8	x	x
CC(C)(C)C(=O)c1cn(Cc2ccccc2)c2ccccc12	-4.0	2.0	0.4	-0.4	-2.0	-1.6	x	x
CCC1CCCCN1CC(=O)c1ccc(OC(F)F)cc1 (stereo not drawn)	2.5	0.1	0.3	0.7	14.0*	-1.2	x	x	SMARCA2 conf=-3.6;GAL4-VP16 Luc=1.1
ClCCN(CCCl)c1ccc(-n2cnc3c(Cl)ncnc32)cc1	4.5	-0.2	0.5	0.4	16.1*	-0.4	x	x	SMARCA2 conf=-2.7;GAL4-VP16 Luc=-0.1
COC(=O)C1=C(c2cccc(OC)c2OC)C[C@@H]2CC[C@H]1N2C(=O)N1CCCC1	-2.8	-0.5	-0.7	-1.1	2.7	-1.7	x	x
Cc1ccc2c(c1)NP(=S)(Oc1ccccc1)N2 (stereo not drawn)	11.6*	4.5*	8.0*	7.5*	10.3*	1.0*	6.5*	2.9*	SMARCA2 conf=1.2;GAL4-VP16 Luc=2.6;LXRb hcDAF ctr=0.1;hcDAF12 conf=2.9
CC(C)(O)C1C2OC(=O)C1C1(O)CC3OC34C(=O)OC2C14C (stereo not drawn)	-2.1	-0.2	0.4	-1.1	-0.1	-0.3	x	x
CCN(CC)C(=O)c1ccc(NC(=O)Nc2ccccc2F)cc1	11.1*	-5.1	6.5*	5.3	4.4	-0.4	8.9*	4.2*
CNC(=O)Oc1ccc(-c2cn3cc(Cl)ccc3n2)cc1	13.5*	-1.3	6.1*	6.4*	6.3	1.6*	9.8*	3.5*	hgDAF12 conf=20.9*;LXRb DAF12 ctr=1.1
N=C(N)c1c(O)n(C2CCCCC2)c(=O)n(C2CCCCC2)c1=O	-1.5	-0.8	-1.0	-2.0	0.7	-1.6	x	x
N=C1c2ccccc2CN1NC(=O)c1ccccc1	4.7	-0.3	0.2	-0.6	0.0	-0.4	x	x
COc1ccc(C(=O)C2CCCN(CC3CCCCC3)C2)cc1OC (stereo not drawn)	3.9	x	3.9*	2.0	0.1	-0.6	x	x
O=C1CN=C(c2cc([N+](=O)[O-])ccc2Cl)c2cc([N+](=O)[O-])ccc2N1	1.2	0.2	-0.6	0.2	-0.4	-1.4	x	x
CCOC(=O)[C@]12Cc3ccccc3[C@H]1N(CCC(=O)OC)C(=O)c1cc(OC)ccc12	-1.2	x	7.2*	2.2	-1.0	-0.7	4.1*	9.3*
CN(C(=O)Oc1cccc2ccccc12)C1C=CCC1 (stereo not drawn)	6.8	0.5	0.4	1.9	9.9*	-0.3	x	x	SMARCA2 conf=4.5;GAL4-VP16 Luc=4.0
O=c1[nH]cnc2nc(-c3ccc(N(CCCl)CCCl)cc3)[nH]c12	7.7	0.7	5.5*	2.2	5.7	-0.7	10.6*	0.0
O=C(N/N=C/c1c(O)n(C2CCCCC2)c(=S)[nH]c1=O)c1ccccc1O	-0.2	0.8	0.2	-1.1	-0.6	-1.4	x	x
c1ccc2oc(-c3ccc4c(c3)CNCc3cnnn3-4)cc2c1	9.4	x	5.0*	-0.1	7.0	-0.2	7.0*	4.6*
O=C1C=C(N2CC2)c2ccccc2C1=O	-4.5	1.5	-2.6	2.1	-3.0	-0.2	x	x
COC1CCC(OC2CC(C3(C)CCC4(CC(O)C(C)C(C(C)/C=C(\C)C(=O)C(C)CC(C)C(=O)O)O4)O3)OC3(OC(C4OC(O)(CO)C(C)CC4C)CC3C)C2C)OC1C (stereo not drawn)	-3.2	-0.4	9.6*	-0.8	-5.7	-1.2	-8.8	-12.0
CC(C)C(NC(=O)C(C(C)C)N(C)C)C(=O)N(C)C(C(=O)N1CCCC1C(=O)N1CCCC1C(=O)NCc1ccccc1)C(C)C (stereo not drawn)	-6.7	1.4	5.4*	-0.3	-2.0	-0.1	21.4*	-7.3
CN(C)C(=O)Oc1cccc2c(OC(=O)N(C)C)cccc12	-0.7	0.1	0.7	-0.9	-2.6	-1.5	x	x
N=C1c2ccccc2CN1CC(=O)c1ccccc1	20.1*	1.5	7.0*	22.9*	2.8	2.6*	11.3*	7.2*	LXRb hcDAF ctr=0.9;hcDAF12 conf=7.3*;hgDAF12 conf=23.6*;LXRb DAF12 ctr=0.9
CC(C)(O)/C=C/C(=O)[C@](C)(O)C1[C@H](O)C[C@@]2(C)C3CC=C4C(C[C@H](O)[C@@H](O)C4(C)C)[C@]3(C)C(=O)C[C@]12C (stereo partly drawn)	x	-1.2	x	x	x	x	x	x
O=C(O)c1ccccc1NC(=O)N1C[C@H]2C[C@@H](C1)c1cccc(=O)n1C2	-0.4	-2.1	1.4	2.3	-0.5	-0.3	x	x
COC(=O)C1=C(c2ccc(F)cc2F)C[C@@H]2CC[C@H]1N2C(=O)NCCOc1ccccc1	-1.9	0.0	0.0	-3.0	0.0	-1.7	x	x
COc1cccc(OCc2cc(C(=O)N3C[C@H]4C[C@@H](C3)c3cccc(=O)n3C4)no2)c1	12.9*	3.3	1.1	5.6*	3.8	1.5*	x	x
N[C@@H](Cc1ccc(N(CCCl)CCCl)cc1)C(=O)O	-2.5	-1.0	-2.1	-0.5	2.5	-1.2	x	x
CC(CCN1CC1)=NNC(=O)Nc1cccc2ccccc12	-0.8	0.3	-1.4	3.2	-1.8	0.0	x	x
